Laboratory results taken from PubChem BioAssay (NCI).
About 83,000 compounds went through this panel and 20% of them were active in at least one assay; those are over-represented in the sample as a whole.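 Single-dose data. Exposure time 48 hours. Values below 10 considered active.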 Unmarked numbers belong to inactive results. The source made the active and inactive calls.

Each molecule was assayed on HL-60(TB) leukemia (assay: NCI-60 one-dose screen, 48 h (100 = growth as untreated, 0 = no growth, -100 = all killed)). Details: 10 µM unless noted.

Row | SMILES | growth
1 | O=S(=O)(O)c1cc(O)c2c(N=Cc3ccccc3O)c(S(=O)(=O)O)ccc2c1 | 101%
2 | COc1cc(/C=C2\CN(C(=O)CCN3CCC(=NO)CC3)C/C(=C\c3cc(OC)c(OC)c(OC)c3)C2=O)cc(OC)c1OC | -27.9% (active)
3 | O=C(NNC(=O)c1cccc(Cl)c1)c1ccccc1 | 94.3%
4 | C=C(C)[C@@H]1CC[C@]2(COCCCNCCCN)CC[C@]3(C)[C@H](CC[C@@H]4[C@@]5(C)CC[C@H](OCCCN)C(C)(C)[C@@H]5CC[C@]43C)[C@@H]12 | 48.2%
5 | COc1ccc(CC(C)=C(c2ccc(OCCN3CCCCCC3)cc2)c2ccc(OCCN3CCCCCC3)cc2)cc1 | -59.8% (active)
6 | O=C(c1ccc(Cl)cc1)c1ccc(Cl)cc1 | 113%
7 | CCCCCCc1cc2cc(-c3nc4ccccc4[nH]3)c(=Nc3ccccc3C)oc2cc1O | 12.2%
8 | COc1ccc(C2(Cl)c3ccccc3N(c3ccccc3)c3ccccc32)cc1 | -22.3% (active)
9 | CN(C)c1ccc(C(=NO)c2ccc(N(C)C)cc2)cc1 | 25%
10 | O=C(CCCCCCN1CC(=O)N2[C@H](c3ccc(Br)cc3)c3[nH]c4ccccc4c3C[C@@H]2C1=O)NO | 5.8% (active)
11 | CNC(=O)c1[nH]cc(-c2ccccc2)c1-c1cc(OC)c2c(c1OC)OCO2 | 93.3%
12 | COc1ccc2c(c1)C(=O)/C(=C/c1ccc([N+](=O)[O-])s1)O2 | -10.7% (active)
13 | Fc1cc(F)cc(C(c2c[nH]c3ccccc23)c2c[nH]c3ccccc23)c1 | 147%
14 | O=C(/C=C/C=C/c1c(C2CC2)nc2ccccc2c1-c1ccc(F)cc1)c1cccs1 | -17.5% (active)
15 | C=C(C)[C@@H]1CC[C@]2(C(=O)O)CC[C@]3(C)[C@H](CC[C@@H]4[C@@]5(C)C/C(=C/c6cccc(I)c6)C(=O)C(C)(C)[C@@H]5CC[C@]43C)[C@@H]12 | 7.47% (active)
16 | O=C(Nc1cccc2[nH]c(C(F)(F)F)nc12)c1ccc(-n2cnnn2)cc1 | 1.31% (active)
17 | COC(OC)C1(c2ccccc2)NC(=O)NC1=O (stereo not given) | 122%
18 | Cc1cccc(-c2nnc(SCC(=O)Nc3ncc(Cc4ccccc4)s3)n2N2C(=O)CSC2=S)c1 | 97.8%

Row | SMILES | growth
19 | C#C[C@]1(O)CC[C@H]2[C@@H]3CC=C4c5nc(Nc6ccccn6)sc5CC[C@]4(C)[C@H]3CC[C@@]21C | 10.6%
20 | COc1ccc(CN2c3ccccc3CCc3ccccc32)cc1F | -25.7% (active)
21 | O=C(COc1cccc(/C=C2\Oc3ccc4ccccc4c3C2=O)c1)c1ccc([N+](=O)[O-])cc1 | 94.8%
22 | Cc1ccc(S(=O)(=O)NCCNc2nccc(-c3c(-c4ccc(O)cc4)nc4sccn34)n2)cc1 | 155%
23 | COc1ccc(C2CC(c3cc(OC)c(OC)c(OC)c3)=NN2)cc1 (stereo not given) | 60.1%
24 | Cc1cc(Cl)ccc1Nc1nc(C(F)(F)F)ccc1C(=O)N/N=C/c1ccc([N+](=O)[O-])cc1 | -24.1% (active)
25 | CCOC(=O)C1CCN(S(=O)(=O)/N=C2/NC(=O)NC2=C(Cl)Cl)CC1 | -45.9% (active)
26 | Nc1nc(Nc2ccccc2SSc2ccccc2Nc2nc(N)nc(-c3cccc(Cl)c3)n2)nc(-c2cccc(Cl)c2)n1 | 99.3%
27 | O=C(/C(=C/c1ccccc1)CN1CCCCC1)c1ccccc1 | -16.4% (active)
28 | COc1ccc(CCCc2c3[n+](cc4c(OC)c(OC)ccc24)CCc2cc4c(cc2-3)OCO4)cc1 | 36.6%
29 | CCCCNC(=O)NS(=O)(=O)c1ccc(N2N=C(c3ccc(C)cc3C)CC2c2ccc(OC)cc2)cc1 (stereo not given) | 17.4%
30 | CCCCCc1c(C)[nH]c(/C=C2\N=C(c3ccc[nH]3)C=C2OCc2ccccc2)c1C | -47.5% [100 µM] (active)
31 | CC(=O)Oc1csc(N(C(C)=O)c2cc(C(=O)O)cc(C(=O)O)c2)n1 | 113%
32 | COc1cc(-c2nn(-c3cccc(NC(=O)CCNc4ccc(N5CCOCC5)cc4)c3)cc2-c2ccncc2)ccc1Cl | 8.36% (active)
33 | CCOc1ccc(/C=N/NC(=O)c2cccc3ccccc23)cc1OCC | 100%
34 | CCN(CC)CCNc1ccc(CO)c2sc3ccccc3c(=O)c12 | 60.8%
35 | COc1cc(-c2nc(SCC(=O)Nc3ccc(C(C)=O)cc3)[nH]c(=O)c2C#N)cc(OC)c1OC | -54.3% (active)
